Assay outcomes from PubChem.
Shown are actives, neighbours in structure and some others; about 2.4% of the full set was active somewhere.
D2 PAM-1 – positive allosteric modulators of human D2 dopamine receptor. potentiation, % (test concentration not listed). DiscoveRx D2 beta-arrestin cells, luminescence, 90 min; 100% = 57 uM dopamine signal. 360,000 compounds, 0.23% hits. P14416; in the data active = potentiation above about 50%; inconclusive = mostly about 30% to 49%
Target sequence (P14416 whole entry, looked up): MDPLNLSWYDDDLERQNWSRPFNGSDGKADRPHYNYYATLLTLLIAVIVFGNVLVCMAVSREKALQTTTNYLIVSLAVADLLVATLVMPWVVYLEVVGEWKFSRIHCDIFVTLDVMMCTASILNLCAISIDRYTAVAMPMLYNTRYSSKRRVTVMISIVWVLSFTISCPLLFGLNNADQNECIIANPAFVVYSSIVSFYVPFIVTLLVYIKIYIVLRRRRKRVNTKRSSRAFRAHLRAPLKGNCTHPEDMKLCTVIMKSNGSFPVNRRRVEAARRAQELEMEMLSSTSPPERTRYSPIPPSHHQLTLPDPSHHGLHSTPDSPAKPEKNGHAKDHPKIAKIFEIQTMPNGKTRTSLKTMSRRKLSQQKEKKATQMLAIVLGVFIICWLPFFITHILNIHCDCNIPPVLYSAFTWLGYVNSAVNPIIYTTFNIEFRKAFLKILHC
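D2 cells co-treated with compound plus 50 nM dopamine (EC20) for 90 min at 37 deg C to detect potentiation. Beta-arrestin recruitment was read as enzyme-fragment luminescence after 1 h at ambient temperature. Full response was set by 57 uM dopamine.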
D2 antag – antagonizes the human D2 dopamine receptor; HEK293 TREx D2 cells, calcium flux, dopamine EC80; 340,000 compounds, 2% hits; inhibition, % at 10 µM; P14416; in the data active = inhibition above about 30%; inactive = below that, where a call was filed
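Read-out: kinetic calcium fluorescence (1 cycle/s) in inducible HEK293 T-REx D2 cells after an EC80 dopamine addition that followed 180 s compound preincubation. Loss of the dopamine response indicates antagonism.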
D2 ag-1 – activates the human D2 dopamine receptor. activation, % at 2 µM. AID 485358. HEK293 T-REx D2 cells, calcium flux agonist mode. 340,000 compounds, 0.53% hits;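 active = activation over 3 SD above normal in the single-dose calcium agonist read, cut at about 30% in these data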
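In this primary screen, compounds producing a positive calcium signal within 180 s of addition to tetracycline-induced, force-coupled HEK293 Trex D2 cells are flagged; cells are dye-loaded with a no-wash calcium kit beforehand.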
D2 ag-2 – agonists of human D2 dopamine receptor (beta-arrestin); DiscoveRx PathHunter D2 beta-arrestin, luminescence, 90 min; 100% = 57 uM dopamine signal; 360,000 compounds, 0.084% hits; AID 624465; activation, % (no concentration beside the values); P14416; in the data active = activation above about 40%; inconclusive = between about 15% and that limit
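Agonist mode: compounds alone added to overnight-plated D2 PathHunter cells for 90 min at 37 C, with 57 uM final dopamine (EC100) defining full response. Beta-arrestin recruitment detected by chemiluminescent reagent, read after 1 h at ambient temperature.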
D2 PAM-2 – positively modulates the human D2 dopamine receptor allosterically. HEK293 T-REx D2, calcium flux, EC20 dopamine potentiation. potentiation, % at 10 µM. 340,000 compounds, 0.34% hits. AID 485347;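 active = potentiation over 3 SD above the plate norm, cut at about 30% in these data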
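Potentiation of an EC20 dopamine calcium response measured kinetically over 180 s, after a preceding 180 s compound-only read flagging agonists. Cells: inducible Hek293 Trex D2 line, 4000/well, cultured overnight at 30 C before dye loading.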
Of the large screens only hits and unclear results are named; the others gave an inactive call; ! = not confirmed by another sample.

CNS(=O)(=O)c1ccc(N=Cc2c(C)[nH]n(-c3ccc(C)cc3C)c2=O)cc1	D2 antag 42
O=C(C1=C(Nc2ccccc2)c2ccccc2S(=O)(=O)N1)c1ccccc1	D2 antag 39.7
Cc1nn(S(=O)(=O)c2cccc([N+](=O)[O-])c2)c(C)c1Br	D2 PAM-1 62
Cc1ccc(NC(=O)CC2S/C(=N/N=C/C=C/c3ccccc3)NC2=O)cc1Cl (stereo not given)	none
O=C(Nc1nnc(-c2ccccc2)o1)c1nc2ccccc2s1	D2 ag-1 44
Cc1cc(C)cc(N(C(=O)c2sc(C)nc2C)C(C(=O)NCc2ccco2)c2ccccc2)c1 (stereo not given)	none
COc1cccc(/C=N/NC(=S)Nc2cccc(S(=O)(=O)N(C)C)c2)c1	none
O=C(CN1CCN(c2ccccn2)CC1)Nc1ccccc1	D2 antag 31.4
CCc1c(CN2CCN(c3cccc(C)c3C)CC2)csc1C	none (no result: D2 PAM-1, D2 antag, D2 ag-1, D2 ag-2)
COc1ccccc1NC(=O)Cn1c(=O)n(Cc2ccccc2)c(=O)c2c1c1cc(C)ccc1n2C	none (no result: D2 PAM-1, D2 antag, D2 ag-2)
COc1ccc(Cl)cc1CN1CCN(c2nc(C)cc(C)c2C#N)CC1	D2 antag 41
Cc1ccc(C)c(OCC(O)CN2CCc3ccccc3C2)c1C (stereo not given)	none
c1ccc2oc(CCc3nc4ccccc4o3)nc2c1	none (no result: D2 antag, D2 ag-1)
Cc1cccc(CCNc2ncnc3onc(-c4ccc(Cl)cc4)c23)c1	none (no result: D2 PAM-1, D2 antag, D2 ag-2)
CC1CCC(NC(=O)CSc2nncs2)CC1 (stereo not given)	none
CCOC(=O)c1c(NC(=O)Cn2c(=O)oc3ccccc32)oc(C)c1C(C)=O	D2 antag 31
CC(=O)c1ccc(N2CCN(C(=O)/C=C/c3ccc(S(=O)(=O)N4CCOCC4)cc3)CC2)cc1	D2 antag 50
c1ccc(OCCNc2nc(NCC3CC3)nc3cc(-c4ccccc4)sc23)cc1	D2 ag-2 44.0 (no result: D2 antag, D2 ag-1, D2 PAM-2)
CCOP(=O)(OCC)/C(=N/OC(=O)c1cccc([N+](=O)[O-])c1)C(N)=O	none
Cc1ccc(NC(=O)CN(C)C(=O)Cn2c(=O)oc3ccccc32)cc1	none
O=C(Nc1c(C(=O)N2CCN(c3ccc(F)cc3)CC2)oc2ccccc12)c1c(F)cccc1F	none (no result: D2 PAM-1, D2 antag, D2 ag-2)
O=C(c1ccco1)N1CCN(Cc2cn[nH]c2-c2ccc(F)cc2F)CC1	none
Cc1ccc(CSC2=NCCN2S(=O)(=O)c2ccc(C)cc2)cc1	none (no result: D2 antag, D2 ag-1, D2 PAM-2)
CC(C)=CCN1CCN(Cc2c[nH]c3ccccc23)CC1CCO (stereo not given)	D2 antag 47.3
CCOC(=O)N1CCN(C(=O)c2ccc3c(c2)N(Cc2ccccc2F)C(=O)c2ccccc2S3(=O)=O)CC1	none (no result: D2 PAM-1, D2 antag, D2 ag-2)
COc1ccccc1OCCCCN1CCN(C(c2ccccc2)c2ccccc2)CC1	D2 antag 61
Cc1cccc(NC(=S)NC2CC3CCCC(C2)N3Cc2cccs2)c1 (stereo not given)	D2 antag 77
Cc1cc(=O)n(CC(=O)N2CCCCC2)c2c1c(C)nn2C	none (no result: D2 PAM-1, D2 antag, D2 ag-2)
COC(=O)Nc1ccc(S(=O)(=O)N2CCCC(C(=O)Nc3cccnc3)C2)cc1 (stereo not given)	D2 antag 43
CCCCCCCC/C=C\CCCCCCCC(=O)NCCO	none
O=C(Cn1ncc2c(=O)oc3ccccc3c21)NCCN1CCN(c2ccccc2F)CC1	D2 ag-1 37
Oc1ccc2ccccc2c1C=Nc1cc(C(F)(F)F)ccc1N1CCCC1	D2 PAM-1 55
OCCC1CN(Cc2cccc3nccnc23)CCN1C1CCCC1 (stereo not given)	none
Cc1ccc(C(=O)c2cnc3ccccc3c2-c2ccccc2)cc1	D2 PAM-2 30.8
CCOC(=O)[C@@H]1[C@H]2COc3ccc(Br)cc3[C@H]2N2C(=O)N(c3ccc(Br)cc3)C(=O)[C@]12C	none
O=C(CN1CCc2[nH]c3ccccc3c2C1)N1CCCCC1	none
CCSc1nnc(-c2sc3nnc(-c4ccccc4)c(-c4ccccc4)c3c2N)o1	D2 ag-1 39
CCOC(=O)C1=C(CC)Nc2ccccc2N=C1NC(=O)Nc1ccccc1OC	D2 antag 51
CCN(CC)C(=O)Cn1c(=O)n(CC(=O)N2CCCCC2)c(=O)c2sccc21	D2 antag 33.0
Cc1cccc(N2CCN(C(=O)CNC(=O)C3CCCCC3)CC2)c1C	none
COc1ccc(CCNC(=O)COC(=O)c2cccs2)cc1OC	none
COc1ccc(C(=O)N2CCC(c3nc(-c4ccc(S(=O)(=O)N5CCCC5)cc4)no3)CC2)cc1	none (no result: D2 PAM-1, D2 antag, D2 ag-2)
COC(=O)c1cc(S(=O)(=O)n2nc(C)c(Br)c2C)c(Cl)cc1Cl	D2 PAM-1 53.5
COCCNC(=S)N(CCc1c(C)[nH]c2ccc(F)cc12)Cc1cccs1	D2 antag 30
O=C(CSc1ccc(F)cc1)NNC(=O)c1ccccc1Br	none
Cc1cc(Cl)ccc1NC(=O)CN1CCN(C(=O)c2ccco2)CC1	none
CN(C)c1nc2n(c(=O)n1)CCS2	none
Cc1ccc(S(=O)(=O)N(C)/N=C/c2ccc(C(=O)O)cc2)cc1	D2 antag 30
Oc1ccccc1N1CCN(Cc2ncc(-c3ccccc3)o2)CC1	D2 antag 56.9
CCOC(=O)CNC(=O)CSc1nnc(-c2ccc(OC)cc2)n1CC	D2 antag 35.3
COc1ccc(S(=O)(=O)N(CC(=O)NCc2ccncc2)c2ccc(C)cc2)cc1Br	D2 antag 33
COc1cc2cc(CNc3ccccc3)c(=O)n(CC(=O)Nc3cc(C)cc(C)c3)c2cc1OC	none (no result: D2 PAM-1, D2 antag, D2 ag-2)
COc1ccccc1Cc1nc2ccccc2nc1SCC(=O)N1CCC(C)CC1	none (no result: D2 PAM-1, D2 antag, D2 ag-2)
Cc1ccc(CNC(=O)c2ccc([N+](=O)[O-])o2)cc1	D2 PAM-1 56
O=C(CCN1CCN(CCO)CC1)Nc1ccc(OCc2ccccc2)cc1	none
COc1ccc(COCC(O)CN2CCCCC2)cc1OC (stereo not given)	none
CN(C)CCOc1ccccc1-c1ccccc1	none (no result: D2 antag, D2 ag-1, D2 PAM-2)
CCn1cc2nc(SCC(=O)Nc3ccc(F)cc3F)n(Cc3ccccc3)c(=O)c2n1	D2 antag 32
CSc1ccccc1NC(=O)C1=CC(c2ccc3c(c2)OCO3)=NS(=O)(=O)N1C	none (no result: D2 PAM-1, D2 antag, D2 ag-2)
CC1=C(C)CC(C(=O)NCCc2ccccc2)C(C(=O)O)C1 (stereo not given)	none
CCN(c1ccccc1)S(=O)(=O)c1ccc2[nH]c(=O)c(=O)[nH]c2c1	D2 antag 33 (no result: D2 PAM-2)
CCN(Cc1ccccc1)Cc1c(O)ccc2c(=O)c(-c3ccc(Cl)cc3)coc12	none (no result: D2 PAM-1, D2 antag, D2 ag-2)
Cc1ccc(C(C(=O)NC2CCCCC2)N(Cc2ccco2)C(=O)Cc2c[nH]c3ccccc23)o1 (stereo not given)	D2 antag 36
C/C(=N\O)c1c(O)cc(-c2ccccc2)n(-c2ccccc2)c1=O	D2 ag-1 30.9
O=C(NNC(=O)c1cccc(C(F)(F)F)c1)c1ccc(-n2cnnn2)cc1	none (no result: D2 antag, D2 ag-1, D2 PAM-2)
